About 520 (0.16%) of roughly 330,000 compounds were called active. The full list was thinned out, with actives kept by preference. A number with no mark means an inactive call.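 Rule for the calls: active = inhibition of at least 50% in every replicate; inconclusive = best replicate reaches 50% inhibition but some replicates fall short; inactive = the rest.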
biological target: Histone acetyltransferase RTT109 (Candida albicans (strain SC5314 / ATCC MYA-2876)) (UniProt Q5AAJ8); experiment: inhibitors of C. albicans Rtt109/Vps75 HAT, primary screen, biochemical, ThioGlo CoA-SH fluorescence, plate reader (AID 540336); details: purified Rtt109/Vps75, ThioGlo CoA-SH fluorescence, 4 h; at 34.9 µM; stronger effect = higher value
Sequence (Q5AAJ8 whole entry, looked up): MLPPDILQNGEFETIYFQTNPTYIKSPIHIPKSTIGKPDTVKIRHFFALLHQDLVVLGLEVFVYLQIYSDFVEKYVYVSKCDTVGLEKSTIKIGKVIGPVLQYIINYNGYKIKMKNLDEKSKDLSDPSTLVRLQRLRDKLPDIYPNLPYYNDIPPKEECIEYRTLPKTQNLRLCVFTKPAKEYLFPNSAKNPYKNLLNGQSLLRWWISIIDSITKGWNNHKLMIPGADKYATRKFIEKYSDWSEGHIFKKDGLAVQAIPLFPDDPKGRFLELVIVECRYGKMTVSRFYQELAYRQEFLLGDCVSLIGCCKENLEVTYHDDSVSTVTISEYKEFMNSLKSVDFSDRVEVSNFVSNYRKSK

| Structure (SMILES) | inhibition |
| --- | --- |
| Cc1nn(-c2ncccn2)c2c1C(=O)CC(C)(C)C2Br (centres undefined) | 8.81% |
| S=C(Nc1ccccc1)Nc1ccc2ccccc2c1 | 0.68% |
| CNC(=O)NC(=O)C(C)N1CCN(C/C=C/c2ccccc2)CC1 (centres undefined) | -0.128% |
| Cc1ccc2c(O)c(Cc3ccccc3)c(=O)[nH]c2n1 | 3.15% |
| O=C(O)c1ccc(S(=O)(=O)c2ccccc2)s1 | -2.02% |
| Cc1cccc(CC2(O)C(=O)Nc3ccccc32)n1 (centres undefined) | -2.36% |
| O=C(Nc1ccccc1)Oc1cccc2cccnc12 | 1.03% |
| CC(C)c1ccc(C=NNc2ccc([N+](=O)[O-])cn2)cc1 | 4.1% |
| O=C(O)c1ccc(Cn2cnc3c(=S)nc[nH]c32)cc1 | 0.573% |
| COc1ccc(/C=C2\SC(=O)N(CCC(=O)NC3CCS(=O)(=O)C3)C2=O)cc1 (centres undefined) | 11.3% |
| CC(=O)Nc1cccc(-c2csc(Nc3cccc(C)n3)n2)c1 | 65% (active) |
| O=C(Nc1ccccc1Cl)/C(Cl)=C(\Cl)S(=O)c1ccccc1 (centres undefined) | 136% (active) |
| CN(C)C(CNC(=O)c1cc2ccccc2o1)c1ccccc1 (centres undefined) | 2.45% |
| O=C(OCCOc1ccccc1Cl)c1cc(S(=O)(=O)N2CCCCC2)ccc1N1CCOCC1 | 2.25% |
| CCOc1cc2ccccc2cc1C(=O)Nc1ccccn1 | -0.763% |
| COc1ccc(Cl)cc1C=CC=NNC(=O)c1ccncc1 | -2.75% |
| Cc1nn(-c2ccc(F)cc2)c(Cl)c1/C=C(/CCC(=O)O)c1nc2ccccc2s1 | 3.42% |
| Cc1cccc2sc(N(CCCN(C)C)C(=O)CCS(=O)(=O)c3ccccc3)nc12 | 30.9% |
| Cc1cn(C2CC(O)C(CO)O2)c(=O)n(CCCc2ccccc2)c1=O (centres undefined) | 5.62% |
| COc1cccc2sc(N(CCCN(C)C)C(=O)CCS(=O)(=O)c3ccccc3)nc12 | 83.9% (active) |
| CCCN(C(=O)COC(=O)CNS(=O)(=O)c1ccc(NC(C)=O)cc1)C1CCS(=O)(=O)C1 (centres undefined) | 2.12% |
| NNc1cccc(C=Cc2ccccc2)cc1=O | 9.21% |
| COc1cc(C(=O)N2CCN(S(=O)(=O)c3ccc(C(C)C)cc3)CC2)ccc1OCC(=O)N1CCOCC1 | -4.48% |
| O=C(CC(=O)c1cccnc1)c1ccccc1 | 5.8% |

— PubChem BioAssay AID540336 (Broad Institute, 2011)
